# Bioassay records from PubChem.
# FLuc modulator: counter-screen for miR-21 project: firefly luciferase inhibitors or activators; Potency, µM (titrated, usually from 57.5 µM), inactives show at the highest dose activity change, negative = inhibition, actives largely listed as inhibitors; hit rate 6.9% among 360,000; purified FLuc, Km substrates, luminescence inhibition;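 further: plate controls were vehicle for no effect and reference inhibitor for full effect; nearly all actives have a fitted effect of over 55% in size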
# Target sequence (P08659 whole entry, looked up): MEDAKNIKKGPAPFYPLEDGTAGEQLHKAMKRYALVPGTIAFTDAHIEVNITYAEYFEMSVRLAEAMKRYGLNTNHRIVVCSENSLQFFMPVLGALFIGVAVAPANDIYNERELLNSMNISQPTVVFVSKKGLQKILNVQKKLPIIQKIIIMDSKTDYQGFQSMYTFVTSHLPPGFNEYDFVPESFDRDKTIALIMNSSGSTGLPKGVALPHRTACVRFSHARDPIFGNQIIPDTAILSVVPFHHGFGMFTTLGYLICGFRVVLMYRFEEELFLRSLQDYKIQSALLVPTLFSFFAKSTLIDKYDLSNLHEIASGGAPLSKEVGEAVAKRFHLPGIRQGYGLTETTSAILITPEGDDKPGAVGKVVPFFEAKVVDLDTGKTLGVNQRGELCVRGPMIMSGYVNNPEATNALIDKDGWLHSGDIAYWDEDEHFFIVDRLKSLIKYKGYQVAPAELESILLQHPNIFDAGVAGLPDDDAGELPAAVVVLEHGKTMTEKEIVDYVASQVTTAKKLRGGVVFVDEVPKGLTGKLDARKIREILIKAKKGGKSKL
#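 Purified P. pyralis luciferase (10nM final) with 10uM D-luciferin and 10uM ATP (Km levels) in 50mM Tris acetate pH 7.5, 10mM Mg acetate, 0.01% Tween-20, 0.05% BSA; qHTS 6-point titration, ~60 µM downward; luminescence read.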
# SMN2 splice up: SMN2 splice variant enhancement | Potency, µM (top dose mostly 46.1 µM), for the others: top-dose activity change, positive = activation, most hits filed as activators | hit rate 2.8% among 210,000 | HEK293 SMN2-luciferase splicing reporter, luminescence, 30-36 h; further: % of control where 0% means no effect; nearly all actives have a fitted effect of over 55% in size
#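 qHTS luciferase splicing reporter: luminescence rises when SMN2 exon 7 is included in transfected HEK293 cells. Compound exposure lasted 30-36 h at 37C, with 4.5 mM final sodium butyrate as control, followed by a ONE-Glo read.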
# NPC1 promoter act: activates the NPC1 promoter | hit rate 2.4% among 320,000 | Potency, µM (series often up to 9.22 µM), inactives show top-dose activation, most hits filed as activators | Huh7 NPC1 promoter luciferase reporter, 24 h; further: % of control where 0% means no effect; nearly all actives have a fitted effect of over 60% in size
#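 In 1536-well qHTS, Huh7 cells harboring an NPC1 promoter–luciferase construct received compound for 24 h; activation was quantified by luminescence following luciferase reagent addition.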
# ELG1 DNA repair: blocks ELG1-dependent DNA repair in HEK293T cells; HEK293T ELG1-luciferase reporter, luminescence, 16 h; DNA damage induced by 5-fluorouridine; Potency, µM (top dose mostly 46.1 µM), for inactives: at the highest dose activity change, negative = inhibition, usual class: inhibitors; hit rate 2.3% among 330,000; further: on the % scale 0 is the no-effect control and ±100 the full control effect; nearly all actives have a fitted effect of over 55% in size
#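 Quantitative HTS, concentration-response format. 2,000 cells/well co-treated with 5-fluorouridine and compound, 16 hr in 5% CO2 at 37 °C; ONE-Glo luminescence read after 30 min.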
# ELG1 genotoxic: inducers of genotoxicity in HEK293T ELG1-luciferase cells; Potency, µM (top dose mostly 46 µM), inactives show top-dose activity change, positive = activation, most hits filed as activators; hit rate 1.3% among 330,000; HEK293T ELG1-luciferase reporter, luminescence, 16 h; further: % of control where 0% means no effect; nearly all actives have a fitted effect of over 60% in size
#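 After overnight (16 hr) compound treatment at 37 °C, ELG1-luciferase HEK293T cells were lysed with ONE-Glo; luminescence quantified 30 min later at room temperature.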
# Rab9 prom act: activators of Rab9 promoter; Potency, µM (top dose mostly 9.22 µM), without a hit: at the highest dose activation, negative = inhibition, most hits filed as activators; AID 485297; hit rate 2.8% among 320,000; Huh7 Rab9 promoter-luciferase reporter, luminescence, 24 h; further: % of control where 0% means no effect; nearly all actives have a fitted effect of over 60% in size
#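 Huh7 cells stably carrying Rab9 promoter–luciferase reporter, plated 1500 cells/well, compound added after 2 h and incubated 24 h at 37 °C; luciferase luminescence then read after 10 min with detection reagent.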
# * marks the source's active call; other numbers are inactive results; ? = inconclusive; / = no result shown; [ ] = remark or other dose. Shown are actives, neighbours in structure and some others; about 9.4% of the full set was active somewhere. The call rests on the fitted dose curve; in most records, active means well fitted curve in the direction sought with a large enough effect; inconclusive means small, poorly fitted or top-dose-only effect, or another doubt; inactive means no such curve, though single readings can be large; an effect the other way counts as inactive or inconclusive. Potency means the concentration at half of the fitted maximal effect.
SMILES,FLuc modulator,SMN2 splice up,NPC1 promoter act,ELG1 DNA repair,ELG1 genotoxic,Rab9 prom act
Cc1cccc(Oc2sc(C(=O)c3ccccc3)c(N)c2C#N)c1C,-1.1%,-17.1%,-2.6%,?,-6.0%,5.4%
O=C(CSc1nc2ccccc2n1Cc1cccc(Cl)c1)N1CCN(c2ccc(F)cc2)CC1,-1.9%,?,/,/,/,/
O=C(NNC1=Nc2ccccc2SC1)c1ccc(Cl)cc1,-0.5%,/,1.0%,6.51µM*,2.3%,-4.8%
CC1CN(C(=O)c2ccc(COc3ccc4ccccc4c3)o2)CC(C)O1 (stereo not drawn),16.9µM*,/,21.9%,?,10.7%,?
CCCC/C=C1\CCc2c([nH]c3ccccc23)C1=O,-19.0%,/,12.7%,?,13.8%,?
COc1ccc(NCc2nc3ccccc3n2CCOc2ccc(C)cc2)cc1,?,-23.1%,15.9%,?,?,13.7%
Cc1cccc(C(=O)NCC(c2ccc3c(c2)OCO3)N2CCOCC2)c1 (stereo not drawn),-4.6%,/,/,/,/,/
Cc1ccc(-c2nc(Nc3ccc(N4CCOCC4)cc3)c3ccccc3n2)cc1,23.9µM*,/,0.4%,23.1µM*,-6.9%,-3.2%
Nc1nc(Nc2ccccc2)sc1C(=O)c1ccccc1,19µM*,/,2.51µM*,?,-3.2%,?
Cc1ccc(-c2nc(C(=O)NCc3ccccc3Cl)c3n2CCCCC3)cc1,-1.1%,/,/,/,/,/
Cc1nn2c(nc1=O)SCC(c1ccccc1)=N2,3.0%,?,2.24µM*,?,?,3.55µM*
NC(=O)C1CCN(C(=O)c2cc(-c3ccccc3Cl)nc3ccccc23)CC1,/,/,/,-10.8%,3.1%,/
O=c1c(Br)c(N2CCCC2)cnn1-c1ccccc1,21.3µM*,11.2µM*,3.98µM*,?,?,2µM*
O=C(CCNS(=O)(=O)c1ccc2c(c1)CCCC(=O)N2)Nc1cccc(Cl)c1,-2.0%,/,/,/,/,/
CC1(C)Cc2ccccc2C(/C(=N\Nc2cccc(Cl)c2)C(N)=O)=N1,-3.8%,-34.1%,-5.1%,16.4µM*,-5.0%,-13.5%
Cn1cccc1-c1nc2ccccc2[nH]1,16.9µM*,/,?,?,?,30.0%
O=C(O)c1ccc(Nc2nc(-c3ccccc3)nc3ccccc23)cc1,21.3µM*,/,-3.8%,-10.7%,-5.6%,-8.9%
CCOc1ccccc1NC(=O)c1nnn(CC(=O)Nc2ccc3c(c2)OCO3)c1N,-18.4%,/,-1.7%,8.0%,2.7%,-4.3%
O=C(Nc1ccc2c(c1)OCO2)C1CC(c2ccccc2O)=NO1 (stereo not drawn),-9.5%,/,3.8%,11.2%,10.7%,17.6%
COc1ccc(-c2noc(-c3ccc(NC4CCCC4)c([N+](=O)[O-])c3)n2)cc1OC,13.5µM*,/,/,/,/,/
CC(=O)c1ccc(NC(=O)c2cc(Cl)sc2Cl)cc1,15.1µM*,12.6µM*,2.82µM*,?,?,2.24µM*
Fc1ccc(-n2cc(-c3ccccc3)c3c(N4CCOCC4)ncnc32)cc1,?,-58.3%,-2.6%,20.6µM*,-10.5%,2.3%
O=C(O)/C=C/C(=O)Nc1ccc(-n2nccc2C(F)(F)F)cc1,16.9µM*,/,-1.4%,14.9%,1.2%,9.3%
CCC(=O)N1CCc2cc(Br)cc(S(=O)(=O)N3CCN(c4cccc(Cl)c4)CC3)c21,1.2%,-2.8%,/,/,/,/
O=C(N/N=C/c1cccnc1)c1cc(-c2ccccc2)nc2ccccc12,10.7µM*,/,0.3%,?,-2.6%,-2.4%
Nn1c(-c2ccccc2Cl)nnc1-c1ccccc1Cl,0.953µM*,?,3.55µM*,?,?,3.98µM*
S=C(NCc1ccccc1)Nc1cccc2cnccc12,-1.8%,/,-27.1%,2.06µM*,-4.4%,-23.9%
CN(C)CCOC(=O)c1ccc(N)cc1,/,-10.2%[9.22 µM],/,/,/,/
